Test results: PubChem BioAssay (NCATS)
Several values for one entry are separate records, joined by “and”; a condition that tells them apart may be missing. Equal values may be shown once. Inconclusive results are not listed. Activity calls are given as the source filed them. Calls follow the shape of the dose curve; as a rule, active = well fitted activation curve with a large enough effect; inconclusive = small, poorly fitted or top-dose-only effect; inactive = no such curve, though single readings can be large or run the other way.

Biological target: Cellular tumor antigen p53 (Homo sapiens) (UniProt P04637)
Sequence (P04637 whole entry, looked up): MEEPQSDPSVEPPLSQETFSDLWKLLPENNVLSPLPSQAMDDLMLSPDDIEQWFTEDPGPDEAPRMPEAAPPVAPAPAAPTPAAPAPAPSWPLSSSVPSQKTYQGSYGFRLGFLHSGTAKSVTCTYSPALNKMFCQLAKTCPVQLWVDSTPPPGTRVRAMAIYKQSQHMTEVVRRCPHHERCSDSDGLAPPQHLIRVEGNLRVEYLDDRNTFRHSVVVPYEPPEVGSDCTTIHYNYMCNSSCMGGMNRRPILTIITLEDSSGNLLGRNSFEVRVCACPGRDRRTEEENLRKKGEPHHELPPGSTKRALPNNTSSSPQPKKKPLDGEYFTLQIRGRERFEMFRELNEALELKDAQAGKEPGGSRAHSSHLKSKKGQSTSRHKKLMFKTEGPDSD
Experiment: Primary qHTS for small molecule compounds that upregulate eGFP-tagged delta133p53alpha (in N-terminal) cells. (AID 2060322); also: nearly all actives have a fitted effect of over 75% in size;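 as to activation: series mostly up to about 56 µM; 0% = DMSO vehicle and 100% = reference activator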
Settings: NCI-H358 eGFP-delta133p53alpha fluorescence, 24 h; activation: hits give high values
Method in brief: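 NCI-H358 cells pre-induced 24 h with 10 ng/ml doxycycline to express N-terminal eGFP-delta133p53alpha, then dosed 24 h at 37C without doxycycline; fixed, Hoechst-stained, GFP intensity by laser scanning cytometry, normalized to DMSO (0%) and 57.5 uM 5-azacytidine (100%).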
Potency is read from the fitted curve at half-maximal effect.

| Structure (SMILES) | activation | Potency |
| --- | --- | --- |
| COc1ccc(CC2SC(=O)NC2=O)cc1C(=O)NCc1ccc(C(F)(F)F)cc1 (centres undefined) | -5.55% (inactive) |  |
| NC(=O)c1ccc(-c2nc(-c3ccc4c(c3)OCCO4)c(-c3ccccn3)[nH]2)cc1 | -1.5% (inactive) |  |
| Nc1nc(N)c2nc(-c3cccc(O)c3)c(-c3cccc(O)c3)nc2n1 |  | 24.3 µM (active) |
| C[N+](C)([O-])CCNc1ccc(NCC[N+](C)(C)[O-])c2c1C(=O)c1c(O)ccc(O)c1C2=O | 9.32% (inactive) |  |
| Cc1cccc(CN2CCN(C(c3ccccc3)c3ccc(Cl)cc3)CC2)c1 (centres undefined) | 5.02% (inactive) and 0.39% (inactive) |  |
| CC[C@@H]([C@H](C)O)n1ncn(-c2ccc(N3CCN(c4ccc(OCC5CO[C@@](Cn6cncn6)(c6ccc(F)cc6F)C5)cc4)CC3)cc2)c1=O (some centres undefined) | 7.66% (inactive) |  |
| CC[C@@H](C)[C@H](NC(=O)[C@H](CC1CCCCC1)NC(=O)c1ccno1)C(=O)N1CCC2(CCc3ccccc32)CC1 | 0.928% (inactive) and 1.43% (inactive) |  |
| NC[C@H]1O[C@H](O[C@@H]2[C@@H](O)[C@@H](O[C@H]3O[C@H](CO)[C@@H](O)[C@H](N)[C@@H]3O)[C@H](N)C[C@@H]2N)[C@H](O)[C@@H](O)[C@H]1O | 5.09% (inactive) |  |
| CN[C@@H](C)C(=O)N[C@H]1CCCC[C@H]2CC[C@@H](C(=O)N[C@@H](c3ccccc3)c3cn(CCCCc4ccc(CCCCn5cc([C@@H](NC(=O)[C@@H]6CC[C@@H]7CCCC[C@H](NC(=O)[C@H](C)NC)C(=O)N76)c6ccccc6)nn5)cc4)nn3)N2C1=O | 16.4% (inactive) |  |
